# About 79,000 compounds went through this panel and 15% of them were active in at least one assay; those are over-represented in the sample as a whole. Values without a mark were called inactive. Activity calls are given as the source filed them. Cut-off read from the data, not from the text of the source: active = growth inhibition above about 70%; inactive = the rest.
# Columns and labels:
# [1] = NCI Yeast Anticancer Drug Screen. Data for the rad50 strain (AID 155);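 note: 0% = growth of vehicle-only cultures of the same strain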; settings: S. cerevisiae rad50 strain growth inhibition, active compounds read high
# Procedure, shortened: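 Cells are treated with compound, grown, and their growth is then scored against vehicle-only cultures of the same repair-deficient yeast strain.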
# [2] = NCI Yeast Anticancer Drug Screen. Data for the mec2-1 strain (AID 157); settings: S. cerevisiae mec2-1 strain, active compounds read high
# Procedure, shortened: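 Yeast mec2-1 mutant treated with compound. Readout: growth inhibition vs vehicle controls.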
# [3] = NCI Yeast Anticancer Drug Screen. Data for the sgs1 mgt1 strain (AID 161);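 note: 0% = growth of cultures given vehicle only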; settings: S. cerevisiae sgs1 mgt1 strain, active compounds read high
# Procedure, shortened: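 Genetically altered yeast, compound exposure, growth inhibition relative to vehicle.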
# [4] = NCI Yeast Anticancer Drug Screen. Data for the cln2 rad14 strain (AID 165);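 note: 0% = growth equal to vehicle treated cultures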; settings: S. cerevisiae cln2 rad14 strain, active compounds read high
# Procedure, shortened: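 cln2 rad14 yeast strain; compound exposure; growth inhibition read vs vehicle controls.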
# [5] = NCI Yeast Anticancer Drug Screen. Data for the bub3 strain (AID 167); settings: S. cerevisiae bub3 mutant strain, active compounds read high
# Procedure, shortened: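 Part of a panel of yeast mutants defective in DNA damage repair or cell cycle regulation. Each strain is grown with compound, and inhibition is calculated relative to solvent-treated cultures.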
# [6] = NCI Yeast Anticancer Drug Screen. Data for the mlh1 rad18 strain (AID 175); settings: S. cerevisiae mlh1 rad18 strain growth inhibition, active compounds read high
# Procedure, shortened: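 Yeast w/ defined DNA-repair lesions; compound exposure; growth vs vehicle controls → % inhibition.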
# [7] = at 5.0 µM (retest, dose inferred, filed as 0.5)
# [8] = at 50.0 µM (retest, dose inferred, filed as 5.0)
SMILES,"growth inhibition [1, 7] [%]","growth inhibition [1, 8]",growth inhibition ([1]; at 50.0 µM),"growth inhibition [2, 7] [%]","growth inhibition [2, 8]",growth inhibition ([2]; at 50.0 µM),"growth inhibition [3, 7] [%]","growth inhibition [3, 8]",growth inhibition ([3]; at 50.0 µM),"growth inhibition [4, 7] [%]","growth inhibition [4, 8]",growth inhibition ([4]; at 50.0 µM),"growth inhibition [5, 7]","growth inhibition [5, 8]",growth inhibition ([5]; at 50.0 µM),"growth inhibition [6, 7]","growth inhibition [6, 8]",growth inhibition ([6]; at 50.0 µM)
O=C1CCCCCC1Cc1cc(O)c(CC2CCCCCC2=O)cc1O (configuration not stated),10,54%,91.8% (active),8,34%,80.2% (active),12,82% (active),86.5% (active),-6,32%,11.2%,-3%,33%,64.2%,8%,88% (active),35.2%
CC(=O)c1ccc(OCc2ccccc2)cc1,1,-6%,-2.25%,1,5%,-15.5%,16,-6%,-17.9%,-3,2%,63.9%,2%,3%,9.75%,-3%,-9%,15.2%
C/C(=N\NC(=S)N1CCN(c2ccccn2)CC1)c1ccccn1,46,99% (active),87.7% (active),35,100% (active),90.2% (active),35,99% (active),89.8% (active),21,98% (active),83.2% (active),63%,100% (active),90.1% (active),58%,99% (active),88.3% (active)
CC[n+]1c(/C=C/c2cc(C(=O)OC)n3c2sc2ccccc23)sc2ccccc21,43,99% (active),99% (active),38,99% (active),99.2% (active),3,99% (active),99.2% (active),25,99% (active),98.4% (active),49%,99% (active),98.6% (active),61%,99% (active),98.8% (active)
O=c1oc2cc(N=Cc3ccc4c(c3)OCO4)ccc2c2ccccc12,-3,39%,80.7% (active),1,24%,8.65%,-7,4%,0.25%,-17,8%,1.2%,-4%,5%,25.6%,2%,42%,24.9%
CC/C(=N\NS(=O)(=O)c1ccc(C)cc1)c1cccc(OC)c1,34,47%,69.6%,12,37%,40.6%,50,90% (active),88.8% (active),37,78% (active),51.2%,43%,86% (active),36.6%,36%,87% (active),92.2% (active)
COC(=O)c1cccc2cccc(C(=O)Nc3ccc(Cl)cc3)c12,68,99% (active),90.2% (active),67,100% (active),93% (active),58,100% (active),92.3% (active),42,99% (active),92% (active),82% (active),82% (active),91.9% (active),87% (active),99% (active),90.3% (active)
Cc1ccc(N=c2cc(-c3ccccc3)oc3ccccc23)c(C)c1,1,74% (active),3%,-11,48%,-12.4%,3,93% (active),11%,5,51%,8.1%,11%,94% (active),5.6%,4%,94% (active),18.6%
COc1ccc(NC(=O)CCC(NS(=O)(=O)c2ccc(C)cc2)C(=O)O)cc1 (configuration not stated),-6,-3%,19.4%,-4,-5%,8.6%,-7,-23%,7.7%,-8,-17%,10.4%,-2%,2%,51.9%,-3%,-3%,19.1%
